{"source": "ChEMBL document CHEMBL3988442", "about": "“University of Dundee, Small-Polar-MMV Screening Library” (2021)"}
{"molecular_target": "T1, Tyrosyl-tRNA synthetase, putative (Trypanosoma cruzi (strain CL Brener)) (UniProt Q4DSP6)", "T1 sequence (whole entry)": "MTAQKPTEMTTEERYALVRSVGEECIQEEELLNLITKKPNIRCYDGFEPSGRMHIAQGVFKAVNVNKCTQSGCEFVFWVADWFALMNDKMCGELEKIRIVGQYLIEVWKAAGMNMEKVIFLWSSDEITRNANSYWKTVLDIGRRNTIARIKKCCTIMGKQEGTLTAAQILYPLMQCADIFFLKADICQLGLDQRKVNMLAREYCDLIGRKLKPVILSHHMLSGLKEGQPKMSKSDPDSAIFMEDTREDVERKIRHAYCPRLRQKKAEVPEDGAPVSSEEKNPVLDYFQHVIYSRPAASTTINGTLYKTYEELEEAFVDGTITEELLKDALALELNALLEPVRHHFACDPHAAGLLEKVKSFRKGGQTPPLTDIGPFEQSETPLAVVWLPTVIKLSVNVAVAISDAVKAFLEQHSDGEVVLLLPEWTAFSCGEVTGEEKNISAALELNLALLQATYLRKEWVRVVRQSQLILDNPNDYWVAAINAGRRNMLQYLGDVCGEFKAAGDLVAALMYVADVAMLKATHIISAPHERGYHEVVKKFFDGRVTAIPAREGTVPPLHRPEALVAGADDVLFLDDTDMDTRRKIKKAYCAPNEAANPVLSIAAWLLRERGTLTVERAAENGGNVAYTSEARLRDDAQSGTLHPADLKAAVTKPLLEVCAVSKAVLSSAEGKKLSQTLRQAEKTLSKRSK", "assay": "Trypanosoma cruzi tyrosyl tRNA synthetase (TcYRS) SOP", "type": "functional", "set-up": "scale not given: direction of the effect not stated beside the values", "settings": "30 µM", "units": {"Percent Effect": "%"}}
{"compound": "Cn1ccc(CN2CCC(COC3CCCC3)CC2)cc1=O", "Percent Effect": 17.7}
{"compound": "CCCC(NC(=O)c1cc(C)ccc1C)c1nnn[nH]1", "note": "(stereo not given)", "Percent Effect": 13.6}
{"compound": "NC(=O)C1CCCN(C(=O)c2cnc3c(cnn3C3CCCC3)c2)C1", "note": "(stereo not given)", "Percent Effect": 24.1}
{"compound": "Cc1ccc(NC2CCN(C(=O)CN(C)C3CC3)CC2)nn1", "Percent Effect": 7.59}
{"compound": "CCCOCC(=O)NC1CCc2nc(C)cn2C1", "note": "(stereo not given)", "Percent Effect": 13}
{"compound": "CNC(=O)c1cc2c(nc1NCC(C)C)CCN(S(=O)(=O)C1CC1)CC2", "Percent Effect": 8.64}
{"compound": "CC(C)n1cc(S(=O)(=O)N2CCCCC2)cn1", "Percent Effect": 15.4}
{"compound": "Cc1cccc(N2CCN(C(=O)CN3CCN(CCO)CC3)CC2)c1", "Percent Effect": 21}
{"compound": "CNc1cccc(C2CCCN(C(=O)c3ccncc3)C2)n1", "note": "(stereo not given)", "Percent Effect": 11.7}
{"compound": "CCN(CC)C(=O)Cn1ccc2cc(NC(=O)C3CCCO3)ccc21", "note": "(stereo not given)", "Percent Effect": 17.1}
{"compound": "Cc1nccn1-c1cc(CNC(=O)C(C)(C)C)ccn1", "Percent Effect": 17.5}
{"compound": "CCOc1ccc(C(=O)NS(=O)(=O)c2cncc(Br)c2)cc1OC", "Percent Effect": 9.76}
{"compound": "CC(C)CNC(=O)CN1C=Nc2ccccc2S1(=O)=O", "Percent Effect": 6.17}
{"compound": "CC(CNC(=O)N1CCSCC1)Cc1cccs1", "note": "(stereo not given)", "Percent Effect": 6.1}
{"compound": "NS(=O)(=O)CCNC(=O)c1nnn(-c2ccc(F)cc2)c1C1CC1", "Percent Effect": 15.8}
{"compound": "O=C(NCCOCC(F)(F)F)c1ccc(-c2ccco2)[nH]c1=O", "Percent Effect": 11.1}
{"compound": "O=C(NCCO)Nc1cccc(Cl)c1SC(F)F", "Percent Effect": -15.4}
{"compound": "Cc1nc(CN2CCCCC2Cn2cncn2)nc2ccccc12", "note": "(stereo not given)", "Percent Effect": 23.5}
{"compound": "N#CCSCCCN1CCCN(C(=O)c2ccccc2)CC1", "Percent Effect": 3.7}
{"compound": "COC(=O)CCN1CCCC1c1ccccc1Cl", "note": "(stereo not given)", "Percent Effect": 6.17}
{"compound": "Cc1cncc(C2CCCN(C(=O)c3scnc3C)C2)n1", "note": "(stereo not given)", "Percent Effect": 11.7}
{"compound": "COCCc1noc(CN2CCN(CC(O)c3ccccc3)CC2)n1", "note": "(stereo not given)", "Percent Effect": 10.1}
{"compound": "O=C(NCc1ccc(F)cc1)N1CCC(C2OCCO2)CC1", "Percent Effect": 13}
{"compound": "Cc1nn(C)c(C)c1C1CCCN1CC(=O)NC(C1CC1)C1CC1", "note": "(stereo not given)", "Percent Effect": 11.1}
{"compound": "Cn1ccc(C(=O)NC2CCC23CCN(C(=O)c2ccncc2)CC3)c1", "note": "(stereo not given)", "Percent Effect": 13.6}
{"compound": "CN(CC(=O)N1CCN(c2ncccn2)CC1)c1ccc(Cl)cn1", "Percent Effect": 14.6}
{"compound": "Cc1ncsc1CN1CC[C@H]2OCC[C@@]2(C(=O)NC(C)C)C1", "Percent Effect": -8.97}
{"compound": "Cc1nc(C)n(CC2CCCN(CCCOc3ccccc3)C2)n1", "note": "(stereo not given)", "Percent Effect": 12.7}
{"compound": "Cc1csc(CNC(=O)N(C)Cc2cnn(C)c2)n1", "Percent Effect": 23.2}
{"compound": "Cc1noc(-c2ccc(N3CCCC(C(=O)N4CCSCC4)C3)nc2)n1", "note": "(stereo not given)", "Percent Effect": 2.5}
{"compound": "CC(=O)NCCNC(=O)CN1CCN(Cc2nccn2C)C(C)C1", "note": "(stereo not given)", "Percent Effect": 6.1}
{"compound": "COc1ccc(CNC2CCN(CCc3ccncc3)CC2)cc1O", "Percent Effect": 8.54}
{"compound": "O=C1[C@@H]2CCN(Cc3ccoc3)C[C@@H]2OCCN1Cc1cccnc1", "Percent Effect": 1.28}
{"compound": "Cc1nccn1-c1cc(CNC(=O)CCNC(=O)C2CCCC2)ccn1", "Percent Effect": 23.5}
{"compound": "Cc1nn(C)cc1CN1CCC(C2Nc3ccccc3S(=O)(=O)N2)CC1", "note": "(stereo not given)", "Percent Effect": 14.3}
{"compound": "O=C(N[C@@H]1CN(Cc2ccc3c(c2)OCO3)[C@@H]2CCCO[C@@H]21)C1CC1", "Percent Effect": -60}
{"compound": "CC(C)c1nnc2n1CCN(Cc1csc(CC(=O)N(C)C)n1)C2", "Percent Effect": 7.32}
{"compound": "COc1ccc(NC(=O)NCC(O)c2ccc(F)cc2F)c(OC)c1", "note": "(stereo not given)", "Percent Effect": 10.1}
{"compound": "Cc1ccc(Cl)cc1C(=O)N1CCC2(CC1)c1ccccc1[C@@H](N)[C@@H]2O", "Percent Effect": 12.2}
{"compound": "Cc1cc(C)n(CC2CCCN2C(=O)c2ccc3c(c2)nnn3C)n1", "note": "(stereo not given)", "Percent Effect": 7.5}
{"molecular_target": "Chromo domain-containing protein 1 (Saccharomyces cerevisiae (strain ATCC 204508 / S288c) (Baker's yeast)) (UniProt P32657)", "sequence (P32657 whole entry, the tested form may be a part)": "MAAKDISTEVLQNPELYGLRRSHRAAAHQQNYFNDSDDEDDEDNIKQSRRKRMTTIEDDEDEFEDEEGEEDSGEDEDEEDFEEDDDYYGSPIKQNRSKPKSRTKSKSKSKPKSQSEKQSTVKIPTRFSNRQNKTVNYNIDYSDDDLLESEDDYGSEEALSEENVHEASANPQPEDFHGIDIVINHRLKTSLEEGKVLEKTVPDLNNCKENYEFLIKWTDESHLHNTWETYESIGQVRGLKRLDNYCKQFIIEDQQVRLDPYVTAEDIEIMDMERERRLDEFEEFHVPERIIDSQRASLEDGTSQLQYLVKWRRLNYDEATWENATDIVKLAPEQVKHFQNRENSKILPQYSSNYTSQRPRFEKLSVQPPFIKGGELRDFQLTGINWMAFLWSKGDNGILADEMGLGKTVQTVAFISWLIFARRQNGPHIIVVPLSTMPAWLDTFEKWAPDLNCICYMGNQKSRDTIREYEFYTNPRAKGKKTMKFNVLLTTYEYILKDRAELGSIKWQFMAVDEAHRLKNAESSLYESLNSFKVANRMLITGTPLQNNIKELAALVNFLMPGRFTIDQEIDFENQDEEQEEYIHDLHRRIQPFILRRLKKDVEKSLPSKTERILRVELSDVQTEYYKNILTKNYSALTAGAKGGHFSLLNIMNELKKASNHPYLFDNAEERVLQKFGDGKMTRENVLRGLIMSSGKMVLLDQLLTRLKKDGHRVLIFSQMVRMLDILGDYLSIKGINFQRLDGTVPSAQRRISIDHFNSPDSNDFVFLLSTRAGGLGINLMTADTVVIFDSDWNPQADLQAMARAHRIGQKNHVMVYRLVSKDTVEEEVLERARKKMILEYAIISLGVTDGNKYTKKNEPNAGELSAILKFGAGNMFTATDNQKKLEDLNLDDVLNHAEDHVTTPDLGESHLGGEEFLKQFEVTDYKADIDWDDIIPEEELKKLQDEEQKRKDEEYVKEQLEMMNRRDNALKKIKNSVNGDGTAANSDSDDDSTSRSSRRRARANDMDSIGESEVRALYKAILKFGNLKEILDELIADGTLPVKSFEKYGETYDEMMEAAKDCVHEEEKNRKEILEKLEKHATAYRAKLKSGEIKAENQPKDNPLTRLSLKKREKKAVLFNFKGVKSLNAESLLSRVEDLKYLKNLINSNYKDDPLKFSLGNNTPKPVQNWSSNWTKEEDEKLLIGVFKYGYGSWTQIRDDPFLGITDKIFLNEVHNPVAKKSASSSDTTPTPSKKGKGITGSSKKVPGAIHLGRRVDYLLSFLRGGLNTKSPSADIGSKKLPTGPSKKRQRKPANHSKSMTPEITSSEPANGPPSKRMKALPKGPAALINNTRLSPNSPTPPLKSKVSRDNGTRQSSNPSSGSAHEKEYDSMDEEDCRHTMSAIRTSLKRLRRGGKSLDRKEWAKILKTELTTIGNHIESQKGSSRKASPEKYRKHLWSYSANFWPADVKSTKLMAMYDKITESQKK", "assay": "ScCHD-1 Enzyme Inhibition Assay", "type": "functional", "set-up": "scale not given: in the data most compounds retested in dose-response had high values", "settings": "30 µM", "units": {"Percent Effect": "%"}}
{"compound": "Cn1ccc(CN2CCC(COC3CCCC3)CC2)cc1=O", "Percent Effect": -25.3}
{"compound": "CCCC(NC(=O)c1cc(C)ccc1C)c1nnn[nH]1", "note": "(stereo not given)", "Percent Effect": -1.49}
{"compound": "NC(=O)C1CCCN(C(=O)c2cnc3c(cnn3C3CCCC3)c2)C1", "note": "(stereo not given)", "Percent Effect": -11.1}
{"compound": "Cc1ccc(NC2CCN(C(=O)CN(C)C3CC3)CC2)nn1", "Percent Effect": -6.68}
{"compound": "CCCOCC(=O)NC1CCc2nc(C)cn2C1", "note": "(stereo not given)", "Percent Effect": -0.543}
{"compound": "CNC(=O)c1cc2c(nc1NCC(C)C)CCN(S(=O)(=O)C1CC1)CC2", "Percent Effect": -4.29}
{"compound": "CC(C)n1cc(S(=O)(=O)N2CCCCC2)cn1", "Percent Effect": -8.47}
{"compound": "Cc1cccc(N2CCN(C(=O)CN3CCN(CCO)CC3)CC2)c1", "Percent Effect": -0.672}
{"compound": "CNc1cccc(C2CCCN(C(=O)c3ccncc3)C2)n1", "note": "(stereo not given)", "Percent Effect": -14.3}
{"compound": "CCN(CC)C(=O)Cn1ccc2cc(NC(=O)C3CCCO3)ccc21", "note": "(stereo not given)", "Percent Effect": -14.2}
{"compound": "Cc1nccn1-c1cc(CNC(=O)C(C)(C)C)ccn1", "Percent Effect": -6.75}
{"compound": "CCOc1ccc(C(=O)NS(=O)(=O)c2cncc(Br)c2)cc1OC", "Percent Effect": -13.3}
{"compound": "CC(C)CNC(=O)CN1C=Nc2ccccc2S1(=O)=O", "Percent Effect": -5}
{"compound": "CC(CNC(=O)N1CCSCC1)Cc1cccs1", "note": "(stereo not given)", "Percent Effect": -3.96}
{"compound": "NS(=O)(=O)CCNC(=O)c1nnn(-c2ccc(F)cc2)c1C1CC1", "Percent Effect": -4.04}
{"compound": "O=C(NCCOCC(F)(F)F)c1ccc(-c2ccco2)[nH]c1=O", "Percent Effect": -6.31}
{"compound": "O=C(NCCO)Nc1cccc(Cl)c1SC(F)F", "Percent Effect": -1.91}
{"compound": "Cc1nc(CN2CCCCC2Cn2cncn2)nc2ccccc12", "note": "(stereo not given)", "Percent Effect": -22.8}
{"compound": "N#CCSCCCN1CCCN(C(=O)c2ccccc2)CC1", "Percent Effect": 6.49}
{"compound": "COC(=O)CCN1CCCC1c1ccccc1Cl", "note": "(stereo not given)", "Percent Effect": -0.731}
{"compound": "Cc1cncc(C2CCCN(C(=O)c3scnc3C)C2)n1", "note": "(stereo not given)", "Percent Effect": -22.3}
{"compound": "COCCc1noc(CN2CCN(CC(O)c3ccccc3)CC2)n1", "note": "(stereo not given)", "Percent Effect": -14.9}
{"compound": "O=C(NCc1ccc(F)cc1)N1CCC(C2OCCO2)CC1", "Percent Effect": -4.56}
{"compound": "Cc1nn(C)c(C)c1C1CCCN1CC(=O)NC(C1CC1)C1CC1", "note": "(stereo not given)", "Percent Effect": -9.75}
{"compound": "Cn1ccc(C(=O)NC2CCC23CCN(C(=O)c2ccncc2)CC3)c1", "note": "(stereo not given)", "Percent Effect": 0.95}
{"compound": "CN(CC(=O)N1CCN(c2ncccn2)CC1)c1ccc(Cl)cn1", "Percent Effect": -1.14}
{"compound": "Cc1ncsc1CN1CC[C@H]2OCC[C@@]2(C(=O)NC(C)C)C1", "Percent Effect": 0.0917}
{"compound": "Cc1nc(C)n(CC2CCCN(CCCOc3ccccc3)C2)n1", "note": "(stereo not given)", "Percent Effect": -5.2}
{"compound": "Cc1csc(CNC(=O)N(C)Cc2cnn(C)c2)n1", "Percent Effect": -4.86}
{"compound": "Cc1noc(-c2ccc(N3CCCC(C(=O)N4CCSCC4)C3)nc2)n1", "note": "(stereo not given)", "Percent Effect": -3.84}
{"compound": "CC(=O)NCCNC(=O)CN1CCN(Cc2nccn2C)C(C)C1", "note": "(stereo not given)", "Percent Effect": 10}
{"compound": "COc1ccc(CNC2CCN(CCc3ccncc3)CC2)cc1O", "Percent Effect": -9.05}
{"compound": "O=C1[C@@H]2CCN(Cc3ccoc3)C[C@@H]2OCCN1Cc1cccnc1", "Percent Effect": 1.76}
{"compound": "Cc1nccn1-c1cc(CNC(=O)CCNC(=O)C2CCCC2)ccn1", "Percent Effect": -6.78}
{"compound": "Cc1nn(C)cc1CN1CCC(C2Nc3ccccc3S(=O)(=O)N2)CC1", "note": "(stereo not given)", "Percent Effect": -9.41}
{"compound": "O=C(N[C@@H]1CN(Cc2ccc3c(c2)OCO3)[C@@H]2CCCO[C@@H]21)C1CC1", "Percent Effect": -2.23}
{"compound": "CC(C)c1nnc2n1CCN(Cc1csc(CC(=O)N(C)C)n1)C2", "Percent Effect": -15}
{"compound": "COc1ccc(NC(=O)NCC(O)c2ccc(F)cc2F)c(OC)c1", "note": "(stereo not given)", "Percent Effect": -20.4}
{"compound": "Cc1ccc(Cl)cc1C(=O)N1CCC2(CC1)c1ccccc1[C@@H](N)[C@@H]2O", "Percent Effect": 10.1}
{"compound": "Cc1cc(C)n(CC2CCCN2C(=O)c2ccc3c(c2)nnn3C)n1", "note": "(stereo not given)", "Percent Effect": -4.89}
